Screening data from PubChem BioAssay.
An excerpt weighted towards active compounds, which were near 10% of everything screened.
Mm-Cpn inhibitor: Inhibitors of TCP-1 ring complex (TRiC) of Methanococcus maripaludis (MmCpn): qHTS. 330,000 tested, 0.031% active. Potency, µM (series often up to 76.9 µM), inactives show at the top dose activity, negative = inhibition, most hits filed as inhibitors. Chaperonin Mm-Cpn (Methanococcus maripaludis). AID 504842, 2011. purified Mm-Cpn ATPase, ADP Transcreener TR-FRET; also: potency is read from the fitted curve at half-maximal effect; nearly all actives have a fitted effect of over 80% in size
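ATP (10 uM final) was added to archaeal chaperonin (25 nM final) after 10 min exposure to test compound at 37°C; after 30 min further incubation, ADP was detected by competitive TR-FRET.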
PLK1 PBD inh: qHTS for Inhibitors of PLK1-PDB (polo-like kinase 1 - polo-box domain): Primary Screen; Plk1 PBD binding of FITC phosphopeptide, fluorescence polarization; 360,000 tested, 2.8% active; Potency, µM, without a hit: max response, negative = inhibition, usual class: inhibitors; Serine/threonine-protein kinase PLK1 (Homo sapiens), P53350; also: potency is read from the fitted curve at half-maximal effect; series mostly up to about 57 µM; nearly all actives have a fitted effect of over 65% in size
G9a inh: qHTS Assay for Inhibitors of Histone Lysine Methyltransferase G9a. Histone-lysine N-methyltransferase EHMT2 (Homo sapiens), Q96KQ7. AID 504332, 2011. Potency, µM (highest dose often 102 µM), inactives show at the top dose activity, negative = inhibition, hits mostly inhibitors. G9a H3K9 monomethylation, AlphaScreen, 2 h. 350,000 tested, 8.8% active; also: potency is read from the fitted curve at half-maximal effect; nearly all actives have a fitted effect of over 75% in size
Target sequence (Q96KQ7 913-1193 limits assumed): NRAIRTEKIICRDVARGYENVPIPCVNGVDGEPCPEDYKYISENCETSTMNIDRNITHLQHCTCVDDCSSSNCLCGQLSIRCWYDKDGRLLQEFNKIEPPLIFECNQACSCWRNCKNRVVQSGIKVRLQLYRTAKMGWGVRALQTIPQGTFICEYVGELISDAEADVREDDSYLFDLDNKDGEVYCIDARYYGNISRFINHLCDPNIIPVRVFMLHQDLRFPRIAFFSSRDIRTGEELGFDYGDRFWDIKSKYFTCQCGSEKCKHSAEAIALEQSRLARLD
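Chemiluminescent proximity detection of H3K9 monomethylation, read after 10 min bead incubation in the dark. Reaction: 20 nM G9a, 500 nM biotin-H3K9 peptide, 20 uM SAM cofactor, 2 h, room temperature, following 15 min enzyme-compound preincubation.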
Sfp inh: qHTS Assay for Inhibitors of Bacillus subtilis Sfp phosphopantetheinyl transferase (PPTase) | 310,000 tested, 3.5% active | Biochemical Sfp PPTase activity, qHTS | Potency, µM, inactives show largest response in the series, negative = inhibition, actives largely listed as inhibitors | AID 1490, 2009;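 also: the enzyme is Sfp with the accession as filed and its product quenches rhodamine fluorescence; potency is read from the fitted curve at half-maximal effect; 0% = enzyme reaction without inhibitor and -100% = no enzyme wells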
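Reaction rates are the 30-min fluorescence difference (ex 525, em 598 nm) in wells containing 15 nM Sfp, 5 uM rhodamine-CoA and 12.5 uM BHQ-2-YbbR at pH 7.6 with 10 mM MgCl2.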
CCT modulator: High-Throughput Screening for Modulators of Cytosolic Chaperonin Activity; purified chaperonin ATPase assay, HTRF ADP detection, 30 min; activity change, % (concentration not given with the values), hits read low; 360,000 tested, 0.3% active; AID 651819, 2012; in the data active = activity change below about -30%
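First, chaperonin was dispensed at 40 nM or 20 nM final depending on batch activity. Next, compounds were pinned at 76 uM and ATP added at 10 uM. After 30 min at 37 °C, ADP detection reagents ran 30 min at ambient temperature.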
VDR inh: Inhibitors of the vitamin D receptor (VDR): qHTS | Vitamin D3 receptor (Homo sapiens), P11473 | Potency, µM, for inactives: max response, negative = inhibition, most hits filed as inhibitors | VDR-SRC2-3 peptide fluorescence polarization, 2 h | 400,000 tested, 0.93% active; also: potency is read from the fitted curve at half-maximal effect
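Compounds are added to VDR with labelled SRC2-3 coactivator peptide and held 2 h at room temperature. Inhibition of the VDR–peptide interaction is then read as a change in fluorescence polarization.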
* marks the source's active call; other numbers are inactive results; ! = a repeat was not active; [ ] = dose if it differs, or a comment. Unless noted, calls follow the shape of the dose curve; as a rule, active = well fitted curve in the direction sought with a large enough effect; inconclusive = small, poorly fitted or top-dose-only effect, or another doubt; inactive = no such curve, though single readings can be large; an effect the other way counts as inactive or inconclusive. Unless noted, % is scaled to controls: 0 for no effect and ±100 for the full control effect.

For O=C(O)c1ccccc1Nc1ccc([N+](=O)[O-])c2nonc12 the results were Mm-Cpn inhibitor -2%, PLK1 PBD inh 0%, G9a inh 45µM*, Sfp inh -9%, CCT modulator 0 and VDR inh 19%.
Cc1oc(-c2ccc(Cl)cc2)nc1Cn1c(=O)cc(C)c2c(C)nn(-c3cccc(F)c3)c21 was read as G9a inh -2%[59 µM] and VDR inh -2%.
COC(=O)C1CCN(C(c2ccccc2Cl)c2sc3nc(-c4ccco4)nn3c2O)CC1 (stereo not drawn) was read as G9a inh -26%[59 µM] and VDR inh 6%.
`Cc1cc(C)cc(NS(=O)(=O)c2ccc(-n3cccn3)cc2)c1` gave G9a inh 3%[59 µM] and VDR inh 16%.
O=C(COc1coc(CN2CCc3ccccc3C2)cc1=O)Nc1ccc(Cl)cc1 was read as Mm-Cpn inhibitor -2%, PLK1 PBD inh -5%, G9a inh -10%[0.501 µM], CCT modulator 3 and VDR inh -8%.
Screening COc1ccc(-n2c(SCC(=O)c3ccc(Cl)cc3)nc3c([nH]c4ccccc43)c2=O)cc1 returned G9a inh 5%[59 µM] and VDR inh 9%.
`Cc1nc(N2CCN(C(=O)c3ccco3)CC2)c2c3c(sc2n1)CC(C)CC3` (stereo not drawn) gave Mm-Cpn inhibitor 1%, PLK1 PBD inh -15%, G9a inh 50µM*, Sfp inh inconclusive, CCT modulator 0 and VDR inh -20%.
For COC(=O)c1ccc(COC(=O)c2ccc(SC)cc2OC)cc1 the results were Mm-Cpn inhibitor -1%, PLK1 PBD inh 27µM*, G9a inh 103%[59 µM], Sfp inh -7%, CCT modulator -1 and VDR inh inconclusive.
For Cc1ccc(-n2nc(C)c(NC(=O)CCl)c2C)cc1C the results were Mm-Cpn inhibitor 3%, PLK1 PBD inh 1%, G9a inh -4%, Sfp inh 13%, CCT modulator -1 and VDR inh 3%.
CCN(CC)S(=O)(=O)c1ccc2oc(C(=O)NC(C)C)c(C)c2c1 was read as Mm-Cpn inhibitor -1%, PLK1 PBD inh 27µM*, G9a inh 1%[2.33 µM], Sfp inh -12%, CCT modulator 0 and VDR inh -10%.
Screening CN(C)S(=O)(=O)c1cccc(NC(=O)c2cc3c(cc2Cl)N2CCCCCC2=NS3(=O)=O)c1 returned Mm-Cpn inhibitor -1%, PLK1 PBD inh -3%, G9a inh 20%[59 µM], Sfp inh 11%, CCT modulator 2 and VDR inh -1%.
COc1ccc(N(C)S(=O)(=O)c2cccc(C(=O)OCC(=O)Nc3sc4c(c3C#N)CCCCC4)c2)cc1 was read as Mm-Cpn inhibitor -2%, PLK1 PBD inh -18%, G9a inh 20%[59 µM], Sfp inh 18%, CCT modulator 0 and VDR inh -8%.
Screening Cc1cc(O)c(C(=O)/C=C/c2ccc(Cl)cc2)c(=O)o1 returned Mm-Cpn inhibitor -7%, PLK1 PBD inh -11%, G9a inh -7%[2.33 µM], Sfp inh 3%, CCT modulator -2 and VDR inh inconclusive.
Screening Cc1nc(SCC(=O)Nc2nc3ccccc3s2)c(C#N)c(C)c1C returned Mm-Cpn inhibitor -5%, PLK1 PBD inh -17%, G9a inh 10µM*, Sfp inh 50µM*, CCT modulator -2 and VDR inh -6%.
For Cc1ccc(NC(=O)C(=O)C2C(=O)Nc3ccccc32)cc1 (stereo not drawn) the results were Mm-Cpn inhibitor 0%, PLK1 PBD inh 1%, G9a inh inconclusive, Sfp inh 14%, CCT modulator -5 and VDR inh 4%.
Cc1ccc(Sc2c(C)[nH]n(C(C)(C)C)c2=O)cc1 was read as Mm-Cpn inhibitor 0%, PLK1 PBD inh -12%, G9a inh 24%[59 µM], Sfp inh 15%, CCT modulator -2 and VDR inh -1%.
For COc1ccc(S(=O)(=O)NCCSCc2ccco2)cc1OC the results were Mm-Cpn inhibitor 0%, PLK1 PBD inh -4%, G9a inh 12%[12.7 µM], Sfp inh 28µM*, CCT modulator 3 and VDR inh 10%.
Screening COc1ccc(S(=O)(=O)N2CCOCC2)cc1NC(=O)CCNC(=O)c1ccc(Br)cc1 returned Mm-Cpn inhibitor 1%, PLK1 PBD inh inconclusive, G9a inh 16µM*, CCT modulator 1 and VDR inh -25%.
COc1ccc(O[C@H]2C=C[C@@H](c3ccccc3)O[C@@H]2COC(=O)CC/C(C)=N/O[C@@H](C)CN2CCCCc3nc(C)c(C)cc32)cc1 was read as Mm-Cpn inhibitor -1%, G9a inh 35µM* and Sfp inh -9%.
Screening Cc1ccc(/C=C/C(=O)O)cc1S(=O)(=O)Nc1ccccc1C(=O)O returned Mm-Cpn inhibitor 2%, PLK1 PBD inh -25%, G9a inh inconclusive, Sfp inh -4%, CCT modulator 2 and VDR inh -1%.
For CN(C)/C=C1\SC(=S)N(c2ccc(Br)cc2)C1=O the results were Mm-Cpn inhibitor -5%, PLK1 PBD inh -28%, G9a inh 45µM*, Sfp inh -10%, CCT modulator -2 and VDR inh -22%.
Screening Cc1[nH]c2c(Cl)cccc2c1CCNC(=O)C1CCCCC1C(=O)OCC(F)(F)F (stereo not drawn) returned Mm-Cpn inhibitor 0%, PLK1 PBD inh -3%, G9a inh 71µM*, Sfp inh 23%, CCT modulator -6 and VDR inh 4%.
Screening O=C(NC1CCCCC1)c1cc2c(cc1Cl)N1CCCCCC1=NS2(=O)=O returned Mm-Cpn inhibitor 1%, PLK1 PBD inh -2%, G9a inh 50µM*, CCT modulator -4 and VDR inh 4%.
For CCOc1ccc(C(=O)CN2CCN(S(=O)(=O)c3ccc(OC)cc3)CC2)cc1 the results were Mm-Cpn inhibitor 2%, PLK1 PBD inh -8%, G9a inh 13µM*, Sfp inh 8%, CCT modulator -3 and VDR inh 1%.
`CC(=O)Nc1ccc(NC(=O)C/C(C)=N/NC(=O)C(=O)N2CCCC2)cc1` gave Mm-Cpn inhibitor 1%, PLK1 PBD inh -4%, G9a inh 35µM*, Sfp inh -12%, CCT modulator -1 and VDR inh -10%.
Cc1ccc(C)c(OCC(=O)Nc2ccc(S(=O)(=O)Nc3ccccn3)cc2)c1 was read as Mm-Cpn inhibitor -3%, PLK1 PBD inh inconclusive, G9a inh 50µM*, Sfp inh -3%, CCT modulator 2 and VDR inh -21%.
